Compounds with a hit are over-represented: about 8% of the library has one in this group of screens.
Lassa entry inh – qHTS for Inhibitors of binding or entry into cells for Lassa Virus | Lassa virus pseudotype entry inhibition, cell reporter | Potency, µM (doses to about 37.9 µM), inactives show at the highest dose activity change, negative = inhibition, usual class: inhibitors | 300,000 compounds, 1.2% hits; calls by dose curve; tested in HEK293 cells; note: potency is the fitted concentration of half-maximal effect; % is set by controls: 0 for no effect and ±100 for the full control effect; nearly all actives have a fitted effect of over 50% in size
HCMV antiviral – qHTS Assay for inhibitors of the human cytomegalovirus (HCMV) | HFF cells, HCMV-luciferase reporter, 72 h; active compounds read low | AID 1259415, 2018 | 410,000 compounds, 4.5% hits | activity change, negative = inhibition, % at 57.5 µM; in the data active = activity change below about -60%; inconclusive = no clear call, values can overlap the other calls; inactive = above about -39%; note: % is set by controls: 0 for no effect and ±100 for the full control effect
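Inhibition of viral replication was scored as loss of reporter luminescence in HFFs infected with HCMV-luciferase (MOI 1 PFU/cell) for 72 h; compounds tested at 2 doses, normalized to buffer and Salinomycin controls.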
HCV inh – qHTS Assay for Inhibitors of Hepatitis C Virus (HCV); Huh7.5.1 HCVcc-Cre infection, luciferase reporter, 44 h; Potency, µM (top dose mostly 41.8 µM), inactives show top-dose activity change, negative = inhibition, actives largely listed as inhibitors; 340,000 compounds, 3.4% hits; AID 651820, 2012; active = well fitted inhibition curve with a large enough effect; inconclusive = small, poorly fitted or top-dose-only effect, or another doubt; inactive = no such curve, though single readings can be large or run the other way; note: potency is the fitted concentration of half-maximal effect; % is set by controls: 0 for no effect and ±100 for the full control effect
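Cells (1,000/well) were plated 4 h before compound, then infected with HCVcc-Cre virus (~0.5 moi). After 44 h further culture, infection was read as luciferase luminescence following a 15 min substrate incubation at room temperature.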
FMDV antiviral – High Throughput Screening for Foot and Mouth Disease Virus Antivirals | FMDV antiviral cell-based qHTS | Potency, µM (titrated, usually from 57.9 µM), without a hit: top-dose activity change, negative = inhibition, most hits filed as inhibitors | 410,000 compounds, 1.2% hits | AID 1159524, 2015; calls by dose curve; tested in HEK293T cells; note: read-out not given here; potency is the fitted concentration of half-maximal effect; % is set by controls: 0 for no effect and ±100 for the full control effect; nearly all actives have a fitted effect of over 45% in size
Marburg entry inh – qHTS for inhibitors of binding or entry into cells for Marburg Virus | Marburg virus pseudotyped entry inhibition, cell reporter | Potency, µM (doses to about 37.8 µM), for inactives: at the top dose activity change, negative = inhibition, most hits filed as inhibitors | 300,000 compounds, 1.8% hits; calls by dose curve; tested in HEK293 cells; note: potency is the fitted concentration of half-maximal effect; % is set by controls: 0 for no effect and ±100 for the full control effect
SARS PLpro yeast – qHTS of Yeast-based Assay for SARS-CoV PLP. S. cerevisiae expressing SARS-CoV PLpro, growth rescue. Potency, µM (top dose mostly 32.9 µM), without a hit: at the highest dose activity, positive = growth rescue, actives largely listed as activators. 330,000 compounds, 0.19% hits; calls by dose curve; note: potency is the fitted concentration of half-maximal effect; 0% is about no effect; nearly all actives have a fitted effect of over 55% in size
An asterisk follows results filed as active; ? = inconclusive; nt = no result shown; [ ] = another dose, or the depositor's remark.

SMILES	Lassa entry inh	HCMV antiviral	HCV inh	FMDV antiviral	Marburg entry inh	SARS PLpro yeast
N#CCC(=O)N/N=C/c1ccc(Sc2nc3ccccc3s2)o1	-1%	-99*	10%	10%	21%	-9%
Cn1nnc2c[n+](CC(=O)c3ccc4ccccc4c3)cc(Br)c21	?	-97*	?	?	11µM*	3%
COc1ccc(Nc2nc(N)nc(CN3CCC(C)CC3)n2)cc1	9%	-91*	0%	7%	6%	-2%
CCOc1ccc(CCNC(=O)CCCc2nnc3n(CCCOC)c(=O)c4sccc4n23)cc1	7%[46.1 µM]	?	nt	-7%	nt	nt
COc1ccccc1NC(=O)c1nc(S(=O)(=O)Cc2ccccc2)ncc1Cl	?	-113*	?	28µM*	?	-3%
CCOC(=O)c1ccc(NC(=S)N(CCN2CCCCCC2)Cc2cccs2)cc1	?	?	?	21%	8.9µM*	1%
Cc1ccccc1OCC(O)Cn1c(=N)n(CCN2CCCCC2)c2ccccc21 (stereo not given)	?	-92*	nt	?	?	nt
CCNC(=O)COc1ccc(C=O)cc1OC	18%	-86*	3%	2%	16%	1%
O=S(=O)(c1cccs1)N1CCC(CO)(Cc2ccc(Cl)cc2)CC1	?	21	?	?	7.9µM*	-2%
CCc1ccccc1N(CC)C(=O)C(=O)Nc1ccc2nc3n(c(=O)c2c1)CCCCC3	?	-27	nt	-29%	4%[46.1 µM]	nt
CCC(C(=O)NC1CC1)n1nc(C)c2c(C)n(-c3ccc(C)cc3)nc2c1=O (stereo not given)	nt	?	?	-12%	nt	-1%
COc1ccc(C(=O)N2CCC3(CCCN(Cc4nccs4)C3)CC2)cc1	nt	nt	nt	7%	nt	nt
COc1ccc(S(=O)(=O)NCCc2sc(C)nc2C)cc1F	-13%[46.1 µM]	-25	nt	12%	nt	nt
COc1cccc(NC(=O)CSc2nc(=O)[nH]c3c2CCCC3)c1	4%[46.1 µM]	-24	nt	-12%	nt	nt
Oc1ccc(/C=N/Nc2nc(N3CCCC3)nc(N3CCCC3)n2)cc1O	?	-34	-16%	-12%	?	-1%
Cc1ccc(O)c(-c2cc(C(=O)Nc3ccc(S(=O)(=O)N4CC(C)OC(C)C4)cc3)[nH]n2)c1 (stereo not given)	?	-14	11µM*	?	?	4%
O=Nc1c(O)c2ccccc2c2ccccc12	nt	-98*	?	11µM*	nt	nt
CCOC(=O)c1c(CSc2nc(C)cc(C)c2C#N)n(C)c2cc(Br)c(OC(C)=O)cc12	?	-94*	?	?	-3%	-21%
CC(=O)Nc1ccc(C(=O)Nc2nc(-c3ccccn3)cs2)cc1	nt	-9	-11%	-15%	nt	1%
CC(C)(C)OC(=O)N(Cc1ccccc1)Cc1cccc(OCc2cccc(NC(=O)c3ccccc3)c2)c1	nt	-28	7.9µM*	?	nt	nt
CN(C)CCCNc1ncnc2oc(-c3ccccc3)c(-c3ccccc3)c12	?	?	3.5µM*	-23%	8.9µM*	0%
CCC1CN(Cc2cccn2-c2ccccn2)Cc2cc(OC)ccc2O1 (stereo not given)	nt	nt	nt	26%	nt	nt
CCCN(CCC)C(=O)C1CCN(c2cc(C)nc3c(-c4ccc(Cl)cc4)c(C)nn23)CC1	1%[46.1 µM]	9	nt	-23%	2%[46.1 µM]	nt
Cn1nnnc1Sc1ncnc2scc(-c3ccccc3Br)c12	nt	-93*	nt	?	nt	1%
O=C(NC12CC3CC(CC(C3)C1)C2)N1CCN(c2nc(-c3ccccc3)cs2)CC1	?	-17	-24%	25µM*	?	-1%
CCc1ccc(CN(C(=O)Nc2cccc(Cl)c2)c2ccccn2)cc1	-1%[46.1 µM]	24	nt	36%	18%[46.1 µM]	nt

Screens: PubChem BioAssay, National Center for Advancing Translational Sciences (NCATS)
